Bioassay records deposited in PubChem by Broad Institute.
Pf Dd2 growth = blocks growth of Plasmodium falciparum Dd2 parasites; 94,000 tested, 2.3% active; AID 1159554; P. falciparum Dd2 growth, SYBR Green, 72 h; hits give low values; activity change, % at 10 µM; in the data active means activity change below about -80%; inconclusive means no clear call, values can overlap the other calls
C diff HTS = inhibitors of Clostridium difficile growth; AID 1259249; Clostridium difficile clinical isolate growth, OD600, 24 h; hits give low values; 86,000 tested, 0.25% active; growth activity, negative = inhibition, % at 16 µg/mL (by protocol);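 active means mean growth activity at or below -80% and every replicate also at or below -80%; inconclusive means mean at or below -80% but some replicate above -80%; inactive means mean growth activity above -80%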;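 further: 0% = DMSO wells and -100% = levofloxacin 16 µg/mL wells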
T cruzi growth-1 = inhibitors of T. cruzi proliferation; 77,000 tested, 5.9% active; inhibition, % at 8.34 µM; AID 624255; T. cruzi beta-gal in NIH3T3, GalScreen luminescence, 90 h;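 active means mean inhibition above about 93%, with at least 55% of replicates each passing it, limit read from the data, passing the limit was not always enough; inconclusive means only one of those two conditions holds; inactive means neither condition holds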
T cruzi growth-2 = blocks T. cruzi growth in NIH3T3 host cells | 5,600 tested, 72% active | shares compounds with T cruzi growth-1 | AID 651739 | inhibition, % at 8.35 µM | T. cruzi beta-gal in NIH3T3, GalScreen luminescence, 90 h;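 active means mean replicate inhibition above about 95% and at least 55% of replicates individually reaching it, limit read from the data; inconclusive means only one of the two criteria is met; inactive means neither criterion is met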
T cruzi growth-3 = Trypanosoma cruzi proliferation inhibition; AID 651740; T. cruzi beta-gal in NIH3T3, GalScreen luminescence, 90 h; 5,600 tested, 21% active; shares compounds with T cruzi growth-1; inhibition, % at 2.09 µM;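 active means mean inhibition above about 95%, with at least 55% of replicates also reaching it, limit read from the data; inconclusive means meets just one of the two conditions; inactive means meets neither condition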;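 further: plate controls were neutral control median for no effect and positive control median for full effect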
3T3 cytotox = kills mouse NIH/3T3 fibroblasts | shares compounds with T cruzi growth-1 | NIH/3T3 viability, CellTiter-Glo ATP luminescence, 90 h | cytotoxicity (signal decrease), % at 8.35 µM | 5,600 tested, 14% active | AID 651742;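 active means mean signal decrease across replicates above about 35% based on untreated-well scatter, with enough replicates individually passing, limit read from the data; inconclusive means no rule stated though some were filed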;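 further: 0% = median of neutral control wells and 100% = median of positive control wells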
NIH3T3 tox 2 = kills mouse NIH/3T3 fibroblasts; shares compounds with T cruzi growth-1; NIH/3T3 viability, CellTiter-Glo ATP luminescence, 90 h; inhibition, % at 24.9 µM; 5,600 tested, 56% active; AID 651744;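 active means mean loss of cell viability signal at or above a set limit, and enough replicates individually reaching it; inconclusive means meets only the mean limit or only the replicate share; inactive means meets neither condition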;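 further: 0% = median of neutral control wells and 100% = median of positive control wells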
* = called active by the depositor; ! = not active in a repeat. An excerpt weighted towards active compounds, which were near 6.7% of everything screened.

What do the screens show for `COc1ccc(-c2ccc3c(c2)[C@@H]2[C@@H](CCN2S(=O)(=O)c2ccc(OC)cc2)[C@H](CO)N3)cc1`?
Pf Dd2 growth: -58; C diff HTS: 0; T cruzi growth-1: 49

What do the screens show for `C[C@@H]1CN([C@@H](C)CO)C(=O)c2cc(NC(=O)CCC(F)(F)F)ccc2O[C@H]1CN(C)C(=O)Nc1ccc(C(F)(F)F)cc1`?
Pf Dd2 growth: 4; C diff HTS: -1

How did C[C@@H]1CN([C@@H](C)CO)S(=O)(=O)c2ccc(-c3ccccc3)cc2O[C@H]1CN(C)Cc1cccc(F)c1 do in these assays?
Pf Dd2 growth: -65; C diff HTS: 8; T cruzi growth-1: 122*; T cruzi growth-2: 99*; T cruzi growth-3: inconclusive; 3T3 cytotox: 40*; NIH3T3 tox 2: 103*

What do the screens show for `C[C@@H]1CCCCO[C@H](CN(C)Cc2ccc3c(c2)OCO3)[C@H](C)CN([C@@H](C)CO)C(=O)c2cc(NC(=O)Nc3ccc(C(F)(F)F)cc3)ccc2O1`?
Pf Dd2 growth: -86*; C diff HTS: -39; T cruzi growth-1: 122*; T cruzi growth-2: 96*; T cruzi growth-3: 116*; 3T3 cytotox: 122*; NIH3T3 tox 2: 104*

Results for COc1ccc(S(=O)(=O)N(C)C[C@H]2OCCCC[C@H](C)Oc3ccc(NC(=O)C4CCCCC4)cc3C(=O)N([C@H](C)CO)C[C@@H]2C)cc1 ?
Pf Dd2 growth: -41; C diff HTS: 0; T cruzi growth-1: 60

How did C[C@H](CO)N1C[C@H](C)[C@@H](CN(C)Cc2cccnc2)Oc2cc(-c3cccnc3)ccc2S1(=O)=O do in these assays?
Pf Dd2 growth: -15; C diff HTS: 1; T cruzi growth-1: 101*!; T cruzi growth-2: 67; T cruzi growth-3: 45; 3T3 cytotox: 20; NIH3T3 tox 2: 64*

What do the screens show for `CCC(=O)Nc1ccc2c(c1)OC[C@H](C)N(C(=O)CN(C)C)C[C@H](C)[C@H](OC)CN(C)C2=O`?
Pf Dd2 growth: -15; T cruzi growth-1: 18

How did C[C@H]1CN([C@@H](C)CO)C(=O)c2cccc(NC(=O)c3nc4ccccc4s3)c2O[C@@H]1CN(C)Cc1ccccc1 do in these assays?
Pf Dd2 growth: -61; C diff HTS: 11; T cruzi growth-1: 77

How did COc1ccccc1NC(=O)N1CCCCN2[C@H](C1)[C@H](c1ccc(C#Cc3ccccc3)cc1)[C@@H]2CO do in these assays?
Pf Dd2 growth: -25; C diff HTS: 4; T cruzi growth-1: 114*; T cruzi growth-2: 104*; T cruzi growth-3: 80; 3T3 cytotox: 27; NIH3T3 tox 2: 30*

What do the screens show for `O=C(NC1CCCC1)N1CCCCN2[C@H](CO)[C@@H](c3ccc(-c4ccncc4)cc3)[C@H]2C1`?
Pf Dd2 growth: 3; C diff HTS: -6; T cruzi growth-1: 73

How did C[C@H]1CN([C@@H](C)CO)C(=O)c2ccccc2-c2ccccc2CO[C@H]1CN(C)CC1CC1 do in these assays?
Pf Dd2 growth: -69; C diff HTS: 6; T cruzi growth-1: -44

What do the screens show for `C[C@@H]1CN([C@H](C)CO)C(=O)c2cc(C3=CCCC3)cnc2O[C@@H]1CN(C)C(=O)C1CCC1`?
Pf Dd2 growth: -14; C diff HTS: 5; T cruzi growth-1: -4

Results for Cc1ccccc1S(=O)(=O)N1CCCCN2[C@H](C1)[C@@H](c1ccc(-c3cccnc3)cc1)[C@@H]2CO ?
Pf Dd2 growth: -3; C diff HTS: -8; T cruzi growth-1: 86

What do the screens show for `C[C@@H]1CCCCO[C@@H](CN(C)Cc2ccc(C(F)(F)F)cc2)[C@H](C)CN([C@H](C)CO)C(=O)c2cc(NC(=O)Nc3ccc4c(c3)OCO4)ccc2O1`?
Pf Dd2 growth: -6; T cruzi growth-1: 79

Results for Cc1ccc(-c2ccc3c(c2)O[C@@H](CN(C)C(=O)Nc2ccc(F)cc2)[C@@H](C)CN([C@@H](C)CO)S3(=O)=O)cc1 ?
Pf Dd2 growth: -44; C diff HTS: 51; T cruzi growth-1: 121*; T cruzi growth-2: 97*; T cruzi growth-3: 66; 3T3 cytotox: 53*; NIH3T3 tox 2: 81*

What do the screens show for `C[C@@H]1CCCCO[C@H](CN(C)Cc2ccccc2)[C@@H](C)CN([C@@H](C)CO)C(=O)c2cc(NC(=O)Nc3cccc4ccccc34)ccc2O1`?
Pf Dd2 growth: -78; C diff HTS: 44

Results for O=C(Cc1ccncc1)Nc1ccc2c(c1)[C@@H]1C[C@H](CC(=O)NC3CCCC3)O[C@@H](CO)[C@@H]1O2 ?
Pf Dd2 growth: 0; T cruzi growth-1: -3

How did C/C=C/c1ccc([C@H]2[C@@H](CO)N3CCCCN(S(=O)(=O)c4ccc(OC)cc4)C[C@@H]23)cc1 do in these assays?
Pf Dd2 growth: -15; C diff HTS: 13; T cruzi growth-1: 95*; T cruzi growth-2: 111*; T cruzi growth-3: 69; 3T3 cytotox: 0; NIH3T3 tox 2: 55*

Results for COc1ccccc1S(=O)(=O)N(C)C[C@H]1Oc2ncc(-c3ccc(C)cc3)cc2C(=O)N([C@H](C)CO)C[C@@H]1C ?
Pf Dd2 growth: -39; C diff HTS: 18; T cruzi growth-1: 99*; T cruzi growth-2: 99*; T cruzi growth-3: 71; 3T3 cytotox: 64*; NIH3T3 tox 2: 37*

What do the screens show for `C[C@@H]1CN([C@H](C)CO)C(=O)c2cc(NC(=O)Nc3ccc(C(F)(F)F)cc3)ccc2O[C@@H](C)CCCCO[C@@H]1CN(C)C(=O)NC1CCCCC1`?
Pf Dd2 growth: -75; C diff HTS: 1; T cruzi growth-1: 80

How did CCC(=O)Nc1ccc2c(c1)OC[C@@H](C)N(C(=O)COC)C[C@@H](C)[C@@H](OC)CN(C)C2=O do in these assays?
Pf Dd2 growth: 32; C diff HTS: 2; T cruzi growth-1: -31

Results for COC(=O)c1ccc(CN2CC(=O)N3[C@H](CO)[C@@H](c4ccc(-c5ccccc5F)cc4)[C@H]3C2)cc1 ?
Pf Dd2 growth: -83*; C diff HTS: -5

Results for O=C(C[C@@H]1CC[C@H](NC(=O)C2CCC2)[C@@H](CO)O1)NC1CCC1 ?
Pf Dd2 growth: 0; C diff HTS: 1
